# An excerpt weighted towards active compounds, which were near 1.8% of everything screened.
# LGR2 inh = Drosophila LGR2 receptor signaling inhibition; 0.35% of 380,000 active; inhibition, % at 9.99 µM; HEK293 LGR2, CRE-luciferase, bursicon-stimulated, 4 h; AID 720647;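 active means drop in luminescence signal, shown as inhibition above about 50% in the replicate tests, limit read from the data, passing the limit was not always enough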;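 further: agonist challenge used bursicon conditioned medium at about half maximal strength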
# EWS-Fli block = blocks EWS/Fli oncoprotein-driven transcription; inhibition, % at 12.6 µM; 0.67% of 350,000 active; A673 NR0B1-luciferase reporter, viability-normalised;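 active means mean inhibition of at least 50% after viability correction, with every replicate also passing that limit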;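 further: firefly luciferase signal divided by Alamar Blue viability fluorescence both relative to DMSO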
# CFTR F508del cor = CFTR F508del correction in bronchial cells. AID 720511. 0.36% of 350,000 active. CFBE cells, YFP halide quenching; stimulated with forskolin plus potentiator P3; % fluorescence drop versus neutral controls. activity (quench increase), % at 7.58 µM;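 active means mean added fluorescence quench of at least 8% versus neutral control, with both replicates also reaching 8%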;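 further: cells transiently co-express mutant CFTR-F508del with the halide-sensitive YFP; corrector assay measuring rescue of mutant channel to the surface after 24 h compound exposure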
# PAX8 reporter = lowers PAX8-driven luciferase in RMG-I cells. inhibition, % at 12.6 µM. 1.2% of 360,000 active. RMG-I TPO-luciferase reporter, SteadyGlo, 24 h;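 active means mean replicate inhibition at least 60% with every replicate also reaching 60%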;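 further: luciferase light reporting Pax8 driven TPO promoter activity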
# A number is an active result; n = inactive; x = no result given; ! = not confirmed by another sample.
SMILES,LGR2 inh,EWS-Fli block,CFTR F508del cor,PAX8 reporter
COc1ccc(C(C)=O)cc1CSc1nc2ccccc2c(=O)n1-c1ccccc1,n,x,x,n
C[C@@H]1CCCCO[C@@H](CN(C)C(=O)Nc2ccc(C(F)(F)F)cc2)[C@H](C)CN([C@H](C)CO)C(=O)c2cc(NC(=O)Nc3ccccc3)ccc2O1,n,n,n,63.5
C[C@@H]1CCCCO[C@@H](CN(C)C(=O)Nc2ccccc2)[C@H](C)CN([C@H](C)CO)C(=O)c2cc(NC(=O)Nc3ccc(C(F)(F)F)cc3)ccc2O1,n,n,n,85.6
CN(C)C(=O)c1ccc(-c2ccc3c(c2)[C@@H]2[C@@H](CCN2C(=O)C2CCC2)[C@@H](CO)N3C)cc1,n,n,n,n
COc1ccc(Cl)c2sc(N(CCN(C)C)C(=O)CCS(=O)(=O)c3ccc(C)cc3)nc12,n,n,n,n
Cc1ccc(S(=O)(=O)N(C)C[C@H]2Oc3c(cccc3N(C)C)C(=O)N([C@H](C)CO)C[C@@H]2C)cc1,n,n,n,n
O=C(O)C1CCCN1c1nc(-c2ccc(Cl)c(Cl)c2)cc(C(F)(F)F)n1 (configuration not stated),n,n,n,77
Cc1ccc(C)c(C(=O)Cn2ncc(Cl)c(Cl)c2=O)c1,n,x,x,x
O=C(C[C@H]1C[C@H]2c3cc(NC(=O)NC4CCCCC4)ccc3O[C@H]2[C@H](CO)O1)NCc1cccnc1,n,n,n,n
O=C(N/N=C/c1ccccc1Cl)c1ccncc1,n,n,n,n
Cc1ccc(S(=O)(=O)N2CC3=C(C2)C2CC2(C)C3)cc1 (configuration not stated),n,n,n,n
Oc1ccccc1CNc1ccc2c(c1)OCCO2,n,n,n,n
CN(CCC#N)C(=O)COC(=O)c1ccccc1C(=O)c1ccc(Cl)c([N+](=O)[O-])c1,x,n,n,n
CC(=O)N1CCN(C(=O)c2[nH]c(C(F)(F)F)nc2-c2ccccc2)CC1,x,n,n,n
Cc1noc(C)c1S(=O)(=O)Nc1ccc2c(c1)C(=O)N([C@H](C)CO)C[C@H](C)[C@H](CN(C)Cc1ccc(Cl)c(Cl)c1)OCCCC[C@@H](C)O2,n,n,n,n
Cc1cccc(S(=O)(=O)N2[C@@H]3CNC[C@H]2C3c2ccc(-c3ccccc3C)cc2)c1 (some centres not stated),n,59!,n,n
CCOCCc1nnc(NC(=O)C(C)Oc2ccccc2)s1 (configuration not stated),n,n,n,n
O=C(CCc1nnc(CCCc2ccccc2)o1)NCC(F)(F)F,n,n,n,n
CCOc1ccc2[nH]c(=O)c(CN(CCN3CCCC3)C(=S)Nc3ccccc3OCC)cc2c1,n,55,n,n
O=C(C1CCC1)N1CC2(C1)[C@@H](c1ccccc1)[C@@H](CO)N2C(=O)c1cccnc1,n,n,n,x
COc1c(C=O)c2c(c(OC)c1OC)-c1ccc(OC)c(=O)cc1C(NC(C)=O)CC2 (configuration not stated),n,n,11,87
O=C(c1ccc(S(=O)(=O)NCC2CCCO2)cc1)N1CCN(c2cccc(Cl)c2)CC1 (configuration not stated),n,n,16,n
COc1ccc(S(=O)(=O)Nc2ccc3c(c2)C(=O)N([C@@H](C)CO)C[C@H](C)[C@@H](CN(C)S(=O)(=O)c2ccc(Cl)cc2)OCCCC[C@H](C)O3)cc1,n,n,n,64.9
CC(C)(C)NCC(=O)N/N=C/c1ccc(OCc2ccccc2)cc1,n,n,n,n
COc1ccc2cc3c(N)nn(C(=O)Cc4c[nH]c5ccccc45)c3nc2c1,88,n,n,n
SMILES,LGR2 inh,EWS-Fli block,CFTR F508del cor,PAX8 reporter
CCOc1cc(NCc2ccccc2)c2ncn(C(C)C)c2c1,n,n,n,76.6
Cc1ccc(/C=C/C(=O)Nc2cc(C)on2)cc1,x,x,x,n
COc1ccccc1N1CCN(C(=O)CCCn2nc(C)c([N+](=O)[O-])c2C)CC1,n,n,n,n
O=S1(=O)c2ccc(Br)cc2N2CCC[C@@H]2CN1Cc1ccccc1,n,52,n,n
C[C@H](CO)N1C[C@H](C)[C@@H](CN(C)Cc2ccc(C(F)(F)F)cc2)OCCCC[C@H](C)Oc2ccc(NC(=O)Nc3ccc(C(F)(F)F)cc3)cc2C1=O,n,n,n,n
CC(O)CNc1nc(N)[nH]c(=O)c1N=Nc1ccccc1 (configuration not stated),n,n,11,n
O=C1c2ccc(-c3nc4ccccc4o3)cc2C(=O)N1Cc1ccccc1,x,x,x,63.6
C[C@H]1CCCCO[C@@H](CN(C)C(=O)Nc2ccccc2)[C@@H](C)CN([C@@H](C)CO)C(=O)c2cc(NC(=O)c3ccncc3)ccc2O1,n,n,n,n
COc1ccc(NC(=O)c2ccc(Cl)nc2)cc1S(=O)(=O)N1CCOCC1,n,n,n,n
Cc1nc(SCCC(=O)O)c2cc(-c3ccccc3)sc2n1,n,62.9,n,n
COC(=O)c1ccsc1NC(=O)CCS(=O)(=O)c1ccccc1,n,x,n,84
Cc1[nH]nc2nc(SCC(=O)NC3CCCCC3)n(-c3ccc(Br)cc3)c(=N)c12,n,x,n,109
O=C(C[C@H]1CC[C@@H]2[C@H](COC[C@H](O)CN2S(=O)(=O)c2cccc(F)c2)O1)Nc1ccc(-c2ccccc2)cc1,n,n,n,116
CCOC(=O)c1ccc(N=c2sc(C(=O)OC)cc(=O)n2CCCN2CCOCC2)cc1,n,n,n,n
O=C(c1ccccc1)c1ccc2ccccc2c1,n,n,n,n
CC(C)(C)NC(=O)C1CCN(C(=O)c2ccc(Br)cc2)CC1,n,x,x,x
c1ccc(-c2cc3n(c2)CCc2ccccc2-3)cc1,65.7,x,x,x
C[C@@H]1CN([C@H](C)CO)C(=O)Cc2cc(NC(=O)Cc3ccccc3)ccc2O[C@@H]1CN(C)Cc1ccc(-c2ccccc2)cc1,n,n,n,n
COc1ccc(N2CCN(C(=O)c3[nH]c(C(F)(F)F)nc3-c3ccccc3)CC2)cc1,n,n,n,n
COc1ccc(/C=N/NC(=O)c2[nH]nc3c2CCc2ccccc2-3)cc1OC,n,53,x,n
COc1ccc(S(=O)(=O)Nc2ccc3c(c2)C(=O)N([C@@H](C)CO)C[C@@H](C)[C@@H](CN(C)Cc2ccc(C(F)(F)F)cc2)OCCCC[C@@H](C)O3)cc1,n,n,n,105
Cc1cccc(S(=O)(=O)NC(=O)C2(C)CCN2C(=O)c2ccccc2)c1 (configuration not stated),n,n,n,n
COc1ccccc1-c1cc(NC=O)c2ncc(-c3cccc(C(C)=O)c3)n2c1,x,n,n,x
COc1ccc(-c2cn(CC[C@@H]3CC[C@H](NC(=O)Cc4ccccn4)[C@H](CO)O3)nn2)cc1,n,n,n,90.4
NC(=O)c1ccsc1NC(=O)c1ccc([N+](=O)[O-])o1,n,58,n,89
COc1ccccc1NC(=O)CSc1ccc(-c2ccccn2)nn1,n,n,8.1,n
COc1ccccc1N(C(=O)CNC(=O)c1ccco1)C(C(=O)NCC1CCCO1)c1ccccc1 (configuration not stated),n,n,n,n
CC(=O)c1c(C)[nH]c(C(=O)OCCOc2ccccc2)c1C,68,n,n,n
